# Compounds without any hit were thinned out: in the full panel of roughly 79,000, 15% have a hit. Unmarked numbers belong to inactive results. The source made the active and inactive calls. Rule as the data show it: active = growth inhibition above about 70%; inactive = the rest.
# Assays:
# [1] = NCI Yeast Anticancer Drug Screen. Data for the rad50 strain (AID 155);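 also: 0% = growth of vehicle-only cultures of the same strain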; settings: S. cerevisiae rad50 strain growth inhibition, active compounds read high
# How it was run: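 Compounds were tested on a yeast strain with an engineered DNA damage repair alteration; the reported value is growth inhibition normalised to vehicle treatment.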
# [2] = NCI Yeast Anticancer Drug Screen. Data for the mec2-1 strain (AID 157); settings: S. cerevisiae mec2-1 strain, active compounds read high
# How it was run: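 Mutant yeast (mec2-1) grown with compound; growth inhibition relative to vehicle control reported.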
# [3] = NCI Yeast Anticancer Drug Screen. Data for the sgs1 mgt1 strain (AID 161);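 also: 0% = growth of cultures given vehicle only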; settings: S. cerevisiae sgs1 mgt1 strain, active compounds read high
# How it was run: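 Growth of a repair-deficient yeast mutant was monitored after compound treatment and expressed as inhibition relative to vehicle-treated cultures.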
# [4] = NCI Yeast Anticancer Drug Screen. Data for the cln2 rad14 strain (AID 165);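 also: 0% = growth equal to vehicle treated cultures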; settings: S. cerevisiae cln2 rad14 strain, active compounds read high
# How it was run: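 Readout is yeast growth inhibition versus vehicle-treated controls, using a strain with cln2 and rad14 alterations exposed to compound.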
# [5] = NCI Yeast Anticancer Drug Screen. Data for the bub3 strain (AID 167); settings: S. cerevisiae bub3 mutant strain, active compounds read high
# How it was run: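 Growth of a checkpoint-deficient yeast mutant is measured after compound exposure. Values represent inhibition relative to vehicle.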
# [6] = NCI Yeast Anticancer Drug Screen. Data for the mlh1 rad18 strain (AID 175); settings: S. cerevisiae mlh1 rad18 strain growth inhibition, active compounds read high
# How it was run: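 Genetically defined yeast (DNA repair-deficient) exposed to compounds; growth inhibition determined relative to vehicle.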
# [7] = at 5.0 µM (retest, dose inferred, filed as 0.5)
# [8] = at 50.0 µM (retest, dose inferred, filed as 5.0)
SMILES,"growth inhibition [1, 7]","growth inhibition [1, 8]",growth inhibition ([1]; at 50.0 µM),"growth inhibition [2, 7]","growth inhibition [2, 8]",growth inhibition ([2]; at 50.0 µM),"growth inhibition [3, 7]","growth inhibition [3, 8]",growth inhibition ([3]; at 50.0 µM),"growth inhibition [4, 7]","growth inhibition [4, 8]",growth inhibition ([4]; at 50.0 µM),"growth inhibition [5, 7]","growth inhibition [5, 8]",growth inhibition ([5]; at 50.0 µM),"growth inhibition [6, 7]","growth inhibition [6, 8]",growth inhibition ([6]; at 50.0 µM)
COC(=O)CC1SC(=S)N(Cc2ccc(Cl)cc2)C1=O (configuration not stated),-6%,80% (active),98.1% (active),-8%,61%,92.5% (active),2%,93% (active),98.5% (active),-59%,28%,55.6%,-15%,81% (active),87.5% (active),-25%,88% (active),98% (active)
CCCCCCCCCCCCCCNC(=O)CCC(NC(=O)c1ccc(N(C)Cc2cnc3nc(N)nc(N)c3n2)cc1)C(=O)NCCCCCCCCCCCCCC (configuration not stated),28%,94% (active),64.9%,22%,96% (active),84.7% (active),19%,93% (active),86.3% (active),3%,77% (active),45.1%,24%,93% (active),68.7%,24%,91% (active),20.8%
Cc1ccc(O)c(C(C)(C)c2ccccc2)c1,-8%,77% (active),99.5% (active),-5%,94% (active),99.8% (active),-9%,43%,99.7% (active),-6%,90% (active),98.7% (active),-49%,95% (active),99.5% (active),-10%,94% (active),99.3% (active)
O=C(CC1C(=O)c2ccccc2C1=C1C(=O)c2ccccc2C1=O)c1ccccc1 (configuration not stated),-8%,71% (active),81.8% (active),22%,92% (active),89.8% (active),9%,84% (active),89.3% (active),19%,69%,68%,11%,94% (active),79.2% (active),-3%,95% (active),74% (active)
C[N+](C)([O-])CCC=C1c2ccccc2CCc2ccccc21,10%,46%,62.5%,12%,9%,28.4%,-2%,33%,7.75%,-20%,21%,12.5%,3%,33%,73.5% (active),4%,33%,33.5%
Cc1cc(N2C(=O)CSC2=S)c([N+](=O)[O-])cc1C,23%,99% (active),99.2% (active),17%,100% (active),99.5% (active),64%,99% (active),99.5% (active),7%,97% (active),99.1% (active),42%,99% (active),99.5% (active),84% (active),99% (active),99.3% (active)
CC(C)(C)/C=N/NS(=O)(=O)c1ccccc1,-114%,-146%,-1%,-43%,-43%,-7.35%,-44%,-62%,2.5%,-50%,-61%,40.5%,-57%,-67%,-5.2%,-100%,-108%,4.65%
O=C(O)CCC(O)=C1S(=O)(=O)OCCOS1(=O)=O,-21%,16%,36%,-8%,10%,4.25%,-16%,-3%,-1.5%,-42%,-30%,47.7%,-18%,3%,15.7%,-17%,-28%,8.3%
Nc1nc(N)c(N=O)c(Nc2cccc(Br)c2)n1,57%,98% (active),1.15%,46%,99% (active),13.8%,70% (active),98% (active),-6.85%,48%,98% (active),76.7% (active),50%,98% (active),56.1%,64%,98% (active),5.05%

# — PubChem BioAssay (NCI)
